A short description of experiment [1]: qHTS assay to identify small molecule agonists of the vitamin D receptor (VDR) signaling pathway - cell viability counter screen (AID 743224; active = well fitted curve in the direction sought with a large enough effect in the repeat runs; an effect the other way counts as inactive or inconclusive; note: nearly all actives have a fitted effect of over 50% in size; note: potency is the fitted concentration of half-maximal effect). In short, it runs like this: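 Plated VDR-bla cells (4 h, 37C) received compound, incubated 16 h, then LiveBLAzer substrate 2 h RT; CellTiter-Glo added afterwards, luminescence read at 30 min.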
A general note: Quantitative high-throughput screening tests each substance at several concentrations.

Experiment [2] in a line: qHTS assay to identify small molecule antagonists of the vitamin D receptor (VDR) signaling pathway - cell viability counter screen (AID 743225; active = well fitted curve in the direction sought with a large enough effect in the repeat runs; an effect the other way counts as inactive or inconclusive; note: nearly all actives have a fitted effect of over 50% in size; note: potency is the fitted concentration of half-maximal effect). A digest of the protocol:
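Cytotoxicity counter screen read by CellTiter-Glo luminescence (30 min, room temperature) in the same wells as the VDR-bla antagonist readout. HEK 293T VDR-UAS-bla cells had 16 h at 37C with compound and 3 nM (final) 1-alpha,25-dihydroxyvitamin D3, then 2 h with FRET substrate.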

Experiment [3] is described as follows: qHTS assay to identify small molecule agonists of the endoplasmic reticulum stress response signaling pathway (AID 1159516; active = well fitted activation curve with a large enough effect in the signal ratio in the repeat runs, not every such curve was filed as active; the % refers to the signal ratio). In short, it runs like this: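 An ESRE-bla HeLa cell assay: compounds were pin-transferred from DMSO onto overnight-plated cells and left 5 hr at 37 C. Substrate was then loaded for 2 hr at room temperature before reading fluorescence at 460 nm and 530 nm.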

Experiment [4] can be described thus: qHTS assay to identify small molecule agonists of the endoplasmic reticulum stress response signaling pathway - cell viability counter screen (AID 1159517).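 Note: HeLa cells carrying an ER stress response element beta-lactamase reporter; series mostly up to about 61 µM; nearly all actives have a fitted effect of over 50% in size.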 A digest of the protocol:
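CellTiter-Glo was added to wells already read for beta-lactamase FRET, and luminescence was recorded 30 min later. Cells: ESRE-bla HeLa, 1,500 per well, compound exposure 5 hr at 37 C.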

Experiment [5] can be described thus: qHTS assay to identify small molecule antagonists of the retinoid-related orphan receptor gamma (ROR-gamma) signaling pathway - cell viability counter screen (AID 1159520; active = well fitted curve in the direction sought with a large enough effect in the repeat runs; an effect the other way counts as inactive or inconclusive; note: nearly all actives have a fitted effect of over 50% in size; note: potency is the fitted concentration of half-maximal effect). In short, it runs like this: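 Tet-on ROR gamma CHO cells (1,000/well) were plated 4 hr, given compounds in DMSO for 2 hr at 37 C, then induced with 1 uM final doxycycline for 16 hr. Viability was read as ATP by CellTiter-Glo luminescence after 30 min.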

Experiment [6] can be described thus: qHTS assay to identify small molecule agonists of the AP-1 signaling pathway - cell viability counter screen (AID 1159525). Note: nearly all actives have a fitted effect of over 55% in size. In short, it runs like this: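 ME-180 AP-1-bla, 2500 cells/well, Opti-MEM + 0.5% dialyzed FBS; overnight 37 °C; cpd 15-pt titration, 5 h 37 °C; CellTiter-Glo 30 min RT; luminescence read; normalised to TOAB and DMSO controls.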
Experiment [7] can be described thus: qHTS assay to identify small molecule agonists of the AP-1 signaling pathway (AID 1159526).
Experiment [8] has as its target Retinoic acid receptor RXR-alpha (Homo sapiens) (UniProt P19793). As to the kind of experiment: qHTS assay to identify small molecule agonists of the RXR signaling pathway (AID 1159527). Note: nearly all actives have a fitted effect of over 35% in size. A digest of the protocol: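 Agonist-mode beta-lactamase reporter assay: HEK 293T RXR-alpha-UAS-bla cells treated 16 hr at 37 C with compounds, 9-cis retinoic acid as positive control. LiveBLAzer FRET substrate, 405 nm excitation, 460/530 nm emission.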

The target in experiment [9] is Nuclear receptor ROR-gamma (Homo sapiens) (UniProt P51449). As to the kind of experiment: qHTS assay to identify small molecule antagonists of the retinoid-related orphan receptor gamma (ROR-gamma) signaling pathway (AID 1159521; active = well fitted curve in the direction sought with a large enough effect in the repeat runs; an effect the other way counts as inactive or inconclusive; note: nearly all actives have a fitted effect of over 50% in size; note: potency is the fitted concentration of half-maximal effect). In short, it runs like this:
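Antagonist read-out: drop in luminescence (ONE-Glo) from an RORE-LUC reporter in CHO cells with doxycycline-inducible ROR-gamma; 2 hr compound pretreatment, 1 uM doxycycline, 16 hr incubation at 37 C.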

Where “and” joins values, the source holds several entries; their conditions need not be identical. Equal entries are not always repeated. Records with an inconclusive call do not appear. Calls of active or inactive are those of the source. Unless noted, calls come from the whole dose curve.

Retinoic acid receptor RXR-alpha (Homo sapiens), sequence (P19793 whole entry, looked up): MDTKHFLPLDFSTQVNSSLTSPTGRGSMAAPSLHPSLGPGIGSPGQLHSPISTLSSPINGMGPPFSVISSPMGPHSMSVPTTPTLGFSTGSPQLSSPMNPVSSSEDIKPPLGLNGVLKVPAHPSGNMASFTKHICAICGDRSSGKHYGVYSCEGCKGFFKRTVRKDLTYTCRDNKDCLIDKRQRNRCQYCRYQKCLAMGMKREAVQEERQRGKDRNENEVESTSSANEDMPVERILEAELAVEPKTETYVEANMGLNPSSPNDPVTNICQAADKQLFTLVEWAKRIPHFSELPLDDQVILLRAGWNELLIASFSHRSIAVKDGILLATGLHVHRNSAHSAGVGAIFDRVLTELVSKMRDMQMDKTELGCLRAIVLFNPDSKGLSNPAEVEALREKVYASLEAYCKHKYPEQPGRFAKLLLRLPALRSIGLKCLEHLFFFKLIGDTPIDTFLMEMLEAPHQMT

In the case of `O=C(O)C(O)C(O)C(=O)O` (stereo unspecified), the Potency result in experiment [1], in experiment [2], in experiment [3], in experiment [4], in experiment [5] and in experiment [6] was “inactive” throughout. Moreover, the Potency entry in experiment [7] and in experiment [8] was “inactive” throughout.

As to `COc1ccc(C(=O)c2c(C)n(CCN3CCOCC3)c3ccccc23)cc1`, the Potency result in experiment [1], in [2], in experiment [3], in experiment [4], in experiment [9] and in experiment [6] was “inactive” each time. Besides, the Potency entry in [7] is “inactive”.

Turning to `CCCCCCCCCCCCN(C)C`, the Potency result in experiment [2], in [3], in experiment [4], in experiment [5], in experiment [6] and in experiment [7] was “inactive” in each case. In addition, the Potency result in [8] is “inactive”.

Regarding `C=CCc1ccccc1O`, the Potency entry in experiment [1], in [2], in [3], in [4], in [5] and in experiment [9] was “inactive” each time. Further, the Potency result in experiment [6], in experiment [7] and in [8] was “inactive” in each case.

As to `CCCCC(CC)COC(=O)c1c(Br)c(Br)c(Br)c(Br)c1C(=O)OCC(CC)CCCC` (stereo unspecified), the Potency entry in [1], in experiment [2], in [3], in [4], in experiment [5] and in experiment [9] was “inactive” throughout. Moreover, the Potency result in experiment [6], in experiment [7] and in experiment [8] was “inactive” in each case.

For `C=CC(C)(CCC=C(C)C)OC(=O)c1ccccc1N` (stereo unspecified), the Potency entry in [1], in experiment [2], in experiment [3], in experiment [4], in experiment [5] and in experiment [9] was “inactive” each time. Besides, the Potency entry in experiment [6], in [7] and in [8] was “inactive” each time.

As to `CCCC[N+](CCCC)(CCCC)CCCC`, the Potency result in experiment [1], in [2], in [3], in experiment [4], in [5] and in experiment [9] was “inactive” in each case. The Potency entry in [6] and in experiment [7] was “inactive” each time.

Consider `CC(C)[C@@H](C(=O)O[C@@H](C#N)c1cccc(Oc2ccccc2)c1)c1ccc(Cl)cc1`, for which the Potency result in experiment [1], in [2], in experiment [4], in [5] and in experiment [6] was “inactive” each time. In addition, in [9], the Potency is 17.5 µM (active).

Take `OCCSSCCO`: the Potency entry in [1], in experiment [3], in experiment [4], in experiment [9], in experiment [6] and in experiment [7] was “inactive” throughout. Besides, in [8], the Potency result is “inactive”.

With `O=C1c2ccccc2C(=O)N1SC(Cl)(Cl)Cl`, the Potency in experiment [1] was 19.2 µM (active) and 6.92 µM (active); in experiment [2], 34.2 µM (active); in experiment [5], 30.2 µM (active) and 21.7 µM (active); in experiment [9] it was 6.03 µM (active) and 7.7 µM (active). In addition, the Potency entry in experiment [4] and in experiment [6] was “inactive” throughout.

As for `Oc1cccc(Cl)c1`, the Potency result in experiment [1], in [3], in experiment [4], in [5], in [9] and in experiment [6] was “inactive” each time. Besides, the Potency entry in experiment [7] and in [8] was “inactive” in each case.

Take `O=C(Cc1ccccc1)OCCc1ccccc1`: the Potency entry in experiment [1], in [2], in experiment [3], in experiment [4], in experiment [9] and in experiment [6] was “inactive” throughout. Also, the Potency result in experiment [7] and in experiment [8] was “inactive” in each case.

On to `Nc1ccccc1C(=O)OCC(O)CO` (stereo unspecified), for which the Potency result in experiment [2], in [3], in [4], in experiment [5], in [9] and in experiment [6] was “inactive” each time. In addition, the Potency result in experiment [7] and in experiment [8] was “inactive” each time.

With `CCOP(=O)(O)C(N)=O`, the Potency entry in [2], in experiment [3], in experiment [4], in experiment [5], in [9] and in experiment [6] was “inactive” each time. The Potency entry in experiment [7] and in experiment [8] was “inactive” each time.

Take `CC(O)CN1CCN(CC(=O)[O-])CCN(CC(=O)[O-])CCN(CC(=O)[O-])CC1.[Gd+3]` (stereo unspecified): the Potency entry in experiment [2], in [3], in experiment [4], in experiment [6], in experiment [7] and in [8] was “inactive” throughout.

As for `CCCC(C)(COC(N)=O)COC(=O)NC(C)C` (stereo unspecified), the Potency result in experiment [1], in experiment [2], in [3], in experiment [4], in experiment [5] and in [9] was “inactive” each time. Moreover, the Potency entry in [6], in experiment [7] and in [8] was “inactive” each time.

Turning to `CCN(C(C)=O)c1cccc(-c2ccnc3c(C#N)cnn23)c1`, the Potency result in experiment [1], in [2], in experiment [3], in experiment [4], in experiment [5] and in experiment [9] was “inactive” throughout. Also, the Potency result in experiment [6], in [7] and in [8] was “inactive” in each case.

Turning to `FC(Cl)(Cl)C(F)(Cl)Cl`, the Potency entry in experiment [1], in experiment [3], in experiment [4], in experiment [5], in experiment [9] and in experiment [6] was “inactive” each time. The Potency entry in [7] and in experiment [8] was “inactive” throughout.

For the compound `Nc1cccc2ccccc12`, the Potency result in experiment [2], in experiment [4], in experiment [5], in experiment [9], in experiment [6] and in [8] was “inactive” throughout.
